Source: PubChem BioAssay AID1259422 (The Scripps Research Institute Molecular Screening Center, 2018)
In all, about 640,000 compounds went through this assay and about 9,300 (1.5%) were called active. Rule as the data show it: active = inhibition above about 32%; inactive = the rest. The list comes from a sample in which actives are over-represented; it also holds similar structures and randomly drawn compounds.

Test: TEAD-YAP interaction inhibition, primary screen, TEAD-YAP interaction inhibitor project, luminescence, HEK-TIYL cells (AID 1259422);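 also: 0% = median of test compound wells and 100% = reference inhibitor wells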
Settings: TEAD-Gal4/YAP UAS-luciferase luminescence, at 9.12 µM, active compounds read high

| SMILES | inhibition |
| --- | --- |
| CCOc1ccc(CN2CCN(Cc3cc(OC)ccc3O)CC2)cc1 | 3.2% (inactive) |
| Cc1ccc(Nc2nnc(-c3cc4ccc(O)cc4oc3=O)s2)cc1 | 8.37% (inactive) |
| Cc1cnnn1-c1ccc(Nc2nccc(-c3cc(C#N)cc(N4CCOCC4)c3)n2)cc1 | 1.73% (inactive) |
| COc1ccc(CNc2nc(-c3ccccc3)nc3c2ncn3C(C)C)cc1 | -3.1% (inactive) |
| COc1ccc(C(=O)Nc2nc(C)cs2)c(OC)n1 | 89.4% (active) |
| CCN1/C(=C/c2cc(C)[n+](N3CCN(C)CC3)c(C)c2)Sc2ccccc21 | 75.1% (active) |
| O=C(NCc1ccco1)c1ccc(N2CC3CC(C2)c2cccc(=O)n2C3)c(NC(=S)Nc2ccc(Cl)cc2Cl)c1 (centres undefined) | -0.4% (inactive) |
| COc1ccccc1NC(=O)Cn1cnc2sc(C(=O)Nc3ccc(F)cc3Cl)c(C)c2c1=O | 10.1% (inactive) |
| Cc1ccc(-n2ncc(C(=O)O)c2-n2cccc2)cc1 | 1.07% (inactive) |
| Cc1cc(Cl)c(S(=O)(=O)N2CCCc3ccccc32)cc1OCC(N)=O | 4.13% (inactive) |
| CC(C)(C)NC(=O)CCc1nc(-c2ccc(C(C)(C)C)cc2)no1 | 50.6% (active) |
| O=C1CCCC2=C1C(c1ccccc1[N+](=O)[O-])C1=C(CCCC1=O)O2 | -1.3% (inactive) |
| Cc1cc(C)n2cc(CN3CCc4ccccc4C3)nc2n1 | -0.09% (inactive) |
| Cc1cccc2nc(CNC(=O)CCCn3nnnc3CN3CCC(C)CC3)cn12 | 3.48% (inactive) |
| CCSCCOC(=O)C1=C(C)NC2=C(C(=O)CC(c3ccccc3)C2)C1c1ccccc1 (centres undefined) | 7.09% (inactive) |
| Cc1cc(C(=O)N/N=C/c2ccc(Br)c([N+](=O)[O-])c2)n[nH]1 | 6.76% (inactive) |
| O=C(Nc1ccc(F)c(F)c1)c1ccc(N2CC3CC(C2)c2cccc(=O)n2C3)c(NC(=O)c2cccc(C(F)(F)F)c2)c1 (centres undefined) | -14.9% (inactive) |
| COC(=O)CCNc1ccc2c(c1)OCCO2 | 33.2% (active) |
| CCc1ccc(OCC(=O)NCc2ccncc2)c(Br)c1 | -4.34% (inactive) |
| COc1cccc(C2(NC(=O)CN3C(=O)NC4C3N(C)C(=O)N4C)CCCC2)c1 (centres undefined) | 4.87% (inactive) |
| CC1=C(C(=O)OCc2ccccc2)C(c2cccc([N+](=O)[O-])c2)C2=C(CC(c3cccs3)CC2=O)N1 (centres undefined) | 58.1% (active) |
| COC(=O)c1cc2occc2n1CC(=O)N(C)c1ccccc1 | 4.95% (inactive) |
| CC(=O)NC1=NN(C(C)=O)C(C)(c2ccc(Cl)s2)S1 (centres undefined) | 63.5% (active) |
| Cc1nnc(NC(=O)CSc2nc3ccccc3cc2C#N)s1 | -10.2% (inactive) |
| O=C(O)c1cc(N=Cc2cc(Br)cc(Cl)c2O)ccc1O | -2.5% (inactive) |
| CCCCOC(=O)c1cc(-c2ccc(OC)cc2)nc2ccc(Br)cc12 | 0.12% (inactive) |
| Cc1ccc(C2C=C(c3ccc(C(C)C)cc3)Nc3nnnn32)cc1 (centres undefined) | -3.93% (inactive) |
| Cc1cc(C)nc(/N=C(\N)Nc2cccc(C(F)(F)F)c2)n1 | 36.7% (active) |
| O=C(Cc1ccccc1)NC(c1ccc(Cl)cc1)c1ccc2cccnc2c1O (centres undefined) | 82.5% (active) |
